Screening data from PubChem BioAssay.
Tau fibril ThT = qHTS for Inhibitors of Tau Fibril Formation, Thioflavin T Binding; 270,000 compounds, 2.1% hits; recombinant tau K18 P301L, heparin-induced fibrillization, ThT fluorescence; Potency, µM (doses to about 57.4 µM), inactives show at the top dose activity, negative = inhibition, actives largely listed as inhibitors; also: nearly all actives have a fitted effect of over 55% in size
Target sequence (P10636 561-689 P618L limits assumed): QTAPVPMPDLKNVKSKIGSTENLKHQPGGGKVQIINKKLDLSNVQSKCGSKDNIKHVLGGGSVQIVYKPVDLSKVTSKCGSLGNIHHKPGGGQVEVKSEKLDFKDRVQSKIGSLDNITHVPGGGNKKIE
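K18 P301L tau (15 uM + 0.24 uM Alexa 594-tagged), heparin 20 uM, NaOAc pH 7, 6 h 37 C; ThT 30 uM, 1 h RT, ex 450/em 510 nm.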
Tau fluor cs = Counterscreen qHTS for Inhibitors of Tau Fibril Formation, Fluorescence Polarization; Potency, µM (titrated, usually from 57.7 µM), without a hit: at the highest dose activity change, negative = decrease; tau K18 P301L (four-repeat tau fragment) Alexa594 fluorescence, heparin fibrillization; 280,000 compounds, 0.93% hits; AID 1463, 2008; also: nearly all actives have a fitted effect of over 55% in size
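Human K18 P301L tau (15 uM unlabeled plus 0.24 uM Alexa 594-labeled, final) in 100 mM sodium acetate pH 7 was mixed with compound and 20 uM heparin and incubated 6 hr at 37 C.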
GoLoco inh red = qHTS Assay for Inhibitors of RGS12 GoLoco Motif Activity (Red Fluorophore); Potency, µM (titrated, usually from 61.6 µM), for inactives: at the highest dose activity, negative = inhibition, usual class: inhibitors; Gai1:RGS12 GoLoco peptide FP, rhodamine, 10 min; 230,000 compounds, 0.44% hits; Guanine nucleotide-binding protein G(i) subunit alpha-1 (Homo sapiens), P63096; active = well fitted inhibition curve with a large enough effect, not every such curve was filed as active; inactive = no such curve, though single readings can be large or run the other way; also: nearly all actives have a fitted effect of over 30% in size
Target sequence (P63096 whole entry, looked up): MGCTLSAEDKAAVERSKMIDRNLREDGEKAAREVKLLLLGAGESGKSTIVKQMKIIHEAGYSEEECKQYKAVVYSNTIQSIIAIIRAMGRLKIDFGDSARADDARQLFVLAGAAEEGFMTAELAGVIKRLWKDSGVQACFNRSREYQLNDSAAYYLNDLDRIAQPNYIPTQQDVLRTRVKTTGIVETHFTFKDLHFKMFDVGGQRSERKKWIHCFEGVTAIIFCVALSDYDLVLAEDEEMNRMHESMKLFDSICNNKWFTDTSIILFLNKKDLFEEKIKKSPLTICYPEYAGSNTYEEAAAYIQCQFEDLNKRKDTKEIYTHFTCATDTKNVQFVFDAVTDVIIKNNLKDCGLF
KDM4E inh = qHTS Assay for Inhibitors of Human Jumonji Domain Containing 2E (JMJD2E) | Potency, µM (highest dose often 57.1 µM), for inactives: at the highest dose activity change, negative = inhibition, hits mostly inhibitors | JMJD2E catalytic domain, FDH-coupled NADH fluorescence (FDH is formaldehyde dehydrogenase) | 230,000 compounds, 1.6% hits | Lysine-specific demethylase 4E (Homo sapiens), B2RXH2; active = well fitted inhibition curve with a large enough effect, not every such curve was filed as active; inconclusive = small, poorly fitted or top-dose-only effect, or another doubt; inactive = no such curve, though single readings can be large or run the other way;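 also: 0% = wells with enzyme and -100% = buffer wells without enzyme; nearly all actives have a fitted effect of over 50% in size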
Tau fibril FP = qHTS for Inhibitors of Tau Fibril Formation, Fluorescence Polarization; K18 P301L tau heparin fibrillization, Alexa594 FP, 6 h; Potency, µM (doses to about 57.7 µM), for the others: at the highest dose activity, negative = inhibition, usual class: inhibitors; 280,000 compounds, 0.39% hits; AID 1468, 2008; also: nearly all actives have a fitted effect of over 55% in size
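Human K18 P301L fragment (15 uM unlabeled plus 0.24 uM Alexa 594-labeled) in 100 mM sodium acetate pH 7 with compound, aggregation induced by 20 uM heparin for 6 hr at 37 C. ThT (30 uM) added for 1 hr, then Alexa 594 FP read.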
* marks the source's active call; other numbers are inactive results; ? = inconclusive; nt = no result shown; [ ] = dose if it differs, or a comment. In the library only some 3.4% were active in any assay of this set; here they are far more common. Unless noted, calls follow the shape of the dose curve; as a rule, active = well fitted curve in the direction sought with a large enough effect; inconclusive = small, poorly fitted or top-dose-only effect, or another doubt; inactive = no such curve, though single readings can be large; an effect the other way counts as inactive or inconclusive. Unless noted, % is scaled to controls: 0 for no effect and ±100 for the full control effect; potency is read from the fitted curve at half-maximal effect.

SMILES | Tau fibril ThT | Tau fluor cs | GoLoco inh red | KDM4E inh | Tau fibril FP
CCc1ccc(NC(=O)CCn2c(-c3ccc(OC)cc3)cc(C(C)=O)c2C)cc1 | -6% | -22% | nt | nt | -5%
CC(=O)Nc1ccc(/C=C/c2ccc3cccc([N+](=O)[O-])c3n2)cc1 | nt | ? | -4% | -4% | -10%
COc1ccccc1CNC(=O)c1c2c(nc3ccccc13)C(=O)N(C1CCCCC1)C2 | -13% | 0% | nt | nt | -1%
Cc1ccc(NC(=O)Cc2ccc(-n3c(C)nc4cccnc43)cc2)c(Cl)c1 | 10% | 3% | nt | nt | 5%
COc1ccc(NC(=O)c2ccc3c(=O)n4nc(Nc5cccc(Cl)c5C)sc4nc3c2)cc1 | 1% | -7% | nt | nt | -2%
NC(=O)CC[C@@H]1NC(=O)[C@H](Cc2ccccc2)NC(=O)[C@H](Cc2ccc(O)cc2)NC(=O)[C@@H](N)CSSC[C@@H](C(=O)N2CCC[C@H]2C(=O)N[C@@H](CCCN=C(N)N)C(=O)NCC(N)=O)NC(=O)[C@H](CC(N)=O)NC1=O | -6% | -1% | 3% | 7% | 6%
CCc1ccccc1Nc1nn2c(=O)c3ccc(C(=O)NC4CCC(C)CC4)cc3nc2s1 (centres undefined) | 8% | 4% | nt | nt | 4%
COc1ccccc1CNC(=O)c1ccc2[nH]c(C)c(C)c2c1 | ? | ? | nt | nt | 0%
CCCCN1CC(c2nc3ccccc3n2CCCCOc2cccc(C)c2C)CC1=O (centres undefined) | 7% | 4% | nt | nt | 5%
COc1ccc2c(c1)cc(CNc1ccc(OC)c(OC)c1)c(=O)n2CC(=O)Nc1ccc(F)cc1 | ? | 16µM*[quencher] | nt | nt | 6%
COc1ccc(N2CCN(CCCNC(=O)c3cc(Nc4ccc(OC)cc4OC)nc4ccccc34)CC2)cc1 | 18µM* | 16µM*[quencher] | nt | nt | 11%
COc1ccc(-c2noc(C3CC(=O)N(c4ccc(C)c(F)c4)C3)n2)c(OC)c1 (centres undefined) | ? | -14% | nt | nt | 9%
COc1ccc2c(c1)-c1nc(N)sc1CC2 | 32µM* | ? | -27% | ? | ?
Cc1ccc(NC(=O)NCC2CCN(Cc3cccc(Cl)c3)CC2)cc1Cl | -7% | ? | -2% | 17% | 28µM*
COc1ccc(C(=O)Oc2ccc(C3NC(=O)c4c(sc5c4CCN(C)C5)N3)cc2OC)cc1 (centres undefined) | 4µM* | -27% | nt | nt | ?
O=C(Cn1c(=O)n(Cc2ccc3c(c2)OCO3)c(=O)c2oc3ccccc3c21)Nc1ccccc1 | ? | -23% | nt | nt | ?
CCc1ccc(Nc2cc(C(=O)NCCCN3CCOCC3)c3ccccc3n2)cc1 | ? | 16µM*[quencher] | 6% | 4% | ?
COC(=O)/C(=C\C(=O)c1ccc([N+](=O)[O-])cc1)Nc1ccc(OC)cc1 | 3.2µM* | ? | 8% | -12% | ?
Cn1c(=Nc2ccc(N3CCOCC3)cc2)ccc2ccccc21 | -15% | -5% | 0.32µM* | 0% | -5%
COc1ccc(C2C(C(=O)c3cccs3)=C(O)C(=O)N2c2nnc(C)s2)cc1OC (centres undefined) | -2% | 0% | -8% | -10% | -4%
O=C(Nc1cc(Cl)ccc1Cl)c1cc(S(=O)(=O)N2CCCc3ccccc32)ccc1F | -7% | -17% | nt | nt | -15%
O=C(Nc1ccc(Br)c2ccccc12)c1ccc2ccccc2c1O | 18µM* | 18µM*[quencher] | 1% | ? | ?
CCn1c(C)c(/C=N/Nc2nc3ccccc3s2)c2ccccc21 | 7.1µM* | 7.1µM*[quencher] | -5% | ? | 1%
Cc1ccc(S(=O)(=O)/N=C2/C=C(C3C(=O)CC(C)(C)CC3=O)C(=O)c3ccccc32)cc1 | 8.9µM* | 8.9µM*[quencher] | -17% | ? | 22µM*
COc1cc(/C=N/NC(=O)c2cccc([N+](=O)[O-])c2)ccc1OCc1ccccc1 | ? | 11µM*[quencher] | -6% | ? | ?
SMILES | Tau fibril ThT | Tau fluor cs | GoLoco inh red | KDM4E inh | Tau fibril FP
Cc1[nH]n(S(=O)(=O)Cc2ccccc2)c(=O)c1N=Nc1ccccc1Cl | 16µM* | -22% | 1% | 7% | 11%
CC1=C(c2ccc(C)cc2)S(=O)(=O)N(Cc2ccc(C(=O)NCc3cccc(C)c3)cc2)C1=O | 5% | 3% | nt | nt | -2%
Cc1c2ccccc2nc2c(F)c(NCCO)c(F)c(F)c12 | 13µM* | ? | 20µM* | -3% | ?
CS(=O)(=O)n1nc(-c2ccc(Cl)cc2)nc1N | -13% | -15% | 2% | ? | -11%
O=[N+]([O-])c1ccc(N2CCN(C(=S)Nc3cccc(F)c3)CC2)cc1 | 16µM* | ? | 20% | -8% | -7%
O=[N+]([O-])c1ccc(O)c(/C=N/n2c(CO)nc3ccccc32)c1 | ? | -8% | 0% | 3% | 7%
CCn1c(C)[n+](CC)c2ccc(S(=O)(=O)N(C)C)cc21 | -3% | 6% | 17% | ? | 11%
COc1cccc(Nc2nnc(SCN3C(=O)c4ccccc4C3=O)s2)c1 | 0% | ? | 1% | 4% | -14%
CCCCNc1c2c3c(cccc3n(C)c1=O)C(=O)c1ccccc1-2 | -14% | -23% | 14µM* | -6% | 8%
Cc1ccc(CN2C(=O)C(=O)c3cc(Br)cc(C)c32)cc1 | 28µM* | ? | nt | nt | ?
COc1ccc(N=Nc2c(C)[nH][nH]c2=O)cc1 | 8.9µM* | -12% | -17% | -2% | 2%
CCN(CC)S(=O)(=O)c1cccc(NC(=O)/C=C/c2cccc([N+](=O)[O-])c2)c1 | ? | 13µM*[quencher] | 14% | 3% | -18%
COC(=O)c1cc2sc(C)cc2n1CC(=O)Nc1ccc(C)cc1Cl | 3% | -7% | nt | nt | 1%
Oc1ccc(-c2csc(-c3cccnc3)n2)cc1O | nt | ? | -4% | 14µM* | 11%
O=C(/C=C/c1ccccc1)N1CCN(Cc2cc(=O)n3nc(-c4ccccc4)sc3n2)CC1 | ? | 12% | nt | nt | 5%
O=C1C(=O)c2c(C(=O)c3ccccc3)coc2-c2ccccc21 | 2.5µM* | ? | 6% | ? | 7.9µM*
N#C/C(=C/c1ccc(O)c([N+](=O)[O-])c1)C(=O)Nc1ccccc1 | 8.9µM* | ? | 1% | -11% | 8%
C/C(N)=C(/C#N)C(=O)COC(=O)c1cc(-c2cccc3ccccc23)nc2ccccc12 | -3% | ? | 4% | ? | 11µM*
